BoNT-F LC inh: BoNT/F light chain protease inhibitors, primary screen, biochemical, flow cytometry, MLPCN library; Multiplex microsphere protease cleavage assay; actives 0.22% (n = 360,000); inhibition, % at 10 µM; AID 588497, 2011; Botulinum neurotoxin type F light chain protease (Clostridium botulinum); in the data active means inhibition above about 35%, passing the limit was not always enough
Anthrax LF prot: Bacillus anthracis LF protease inhibitors, primary screen, biochemical, multiplex microsphere, MLPCN library | multiplex microsphere protease cleavage assay | actives 0.12% (n = 360,000) | inhibition, % at 10 µM
Bead autofluor: counter-screen for toxin protease inhibitors: compound fluorescence; compound autofluorescence counterscreen, microsphere flow cytometry; stronger effect = higher value; fluorescence intensity (test concentration not listed); actives 3.1% (n = 360,000); in the data active means fluorescence intensity above about 16000
Mtb FBA inh: Mtb FBA enzyme inhibitors, primary screen, biochemical, fluorescence, strain H37Rv; Fructose-bisphosphate aldolase (Mycobacterium tuberculosis (strain ATCC 25618 / H37Rv)), …; purified M. tuberculosis FBA, fluorescence read-out; inhibition, % at 1 µM; actives 2.3% (n = 360,000); AID 588726, 2011; in the data active means inhibition above about 27%
Target sequence (P9WQA3 whole entry, looked up): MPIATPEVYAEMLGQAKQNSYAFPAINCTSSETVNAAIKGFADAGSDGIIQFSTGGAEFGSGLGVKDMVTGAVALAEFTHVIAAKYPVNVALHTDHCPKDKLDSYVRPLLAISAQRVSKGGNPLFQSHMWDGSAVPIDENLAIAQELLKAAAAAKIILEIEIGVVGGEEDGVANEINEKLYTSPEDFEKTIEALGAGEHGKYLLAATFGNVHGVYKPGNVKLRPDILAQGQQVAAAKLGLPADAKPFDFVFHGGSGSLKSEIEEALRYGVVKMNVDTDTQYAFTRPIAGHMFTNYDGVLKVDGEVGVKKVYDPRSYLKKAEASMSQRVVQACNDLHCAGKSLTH
BoNT A protease: BoNT/A light chain protease inhibitors, primary screen, biochemical, flow cytometry, MLPCN library; multiplex microsphere protease substrate cleavage; actives 0.17% (n = 360,000); inhibition, % at 10 µM; Botulinum neurotoxin type A light chain protease (Clostridium botulinum A str. ATCC 3502)
GDH-TPI counter-1: GDH-TPI coupling enzyme inhibitors, primary screen, artefact control for M. tuberculosis FBA inhibitor project, biochemical, absorbance, full deck; GDH-TPI coupled enzyme counterscreen, NADH absorbance; inhibition, % at 4.8 µM; actives 1.2% (n = 360,000); AID 588335, 2011; in the data active means inhibition above about 30%
Mtb FBA confirm: M. tuberculosis aldolase blockers, biochemical, fluorescence, strain H37Rv, confirmation | shares compounds with Mtb FBA inh | purified M. tuberculosis FBA, fluorescence read-out | inhibition, % at 1 µM | actives 78% (n = 5,600); in the data active means inhibition above about 27%
GDH-TPI counter-2: GDH-TPI coupling enzyme inhibitors, artefact control for M. tuberculosis FBA inhibitor project, biochemical, fluorescence, high throughput; GDH-TPI coupled enzyme counterscreen; AID 652141, 2013; actives 81% (n = 5,600); shares compounds with Mtb FBA inh; inhibition, % at 1 µM; in the data active means inhibition above about 10%
Large screens that a line does not name were inactive (follow-up assays come after a bar, where shown). Most compounds without a hit are left out; they make up all but 6.7% or so of the library. Unless noted, no stated cut-off is given here; in the data, active means inhibition above about 30%; inconclusive means no clear call, values can overlap the other calls; inactive means below that.

O=C(CN(c1ccc(F)cc1)S(=O)(=O)c1ccccc1)Nc1ccccc1C(=O)O	none
CCOC(=O)N1CCN(C(=O)c2cn(C)c(=O)c3c2c2ccccc2n3C)CC1	Bead autofluor 22295, Mtb FBA inh 41 | Mtb FBA confirm 128 | GDH-TPI counter-2 108
CC1(C)Cc2c(C#N)c(NCCO)nc(-c3ccco3)c2CO1	Mtb FBA inh 59.3 | Mtb FBA confirm 31.9 | GDH-TPI counter-2 20.0
Nc1nc2ccc(Br)cc2s1	none
CC1=C[C@@H]2c3cccc4[nH]cc(c34)C[C@H]2N(C)C1	Mtb FBA inh 82 | Mtb FBA confirm 52 | GDH-TPI counter-2 49
O=C(C1CCN(c2ccc(N3CCOCC3)nn2)CC1)N1CCN(c2ccc(F)cc2)CC1	Bead autofluor 22313, Mtb FBA inh 34 | Mtb FBA confirm 39 | GDH-TPI counter-2 32
COC(=O)C1=C(c2c(C)noc2C)C[C@@H]2CC[C@H]1N2C(=O)NCCOc1ccccc1Cl	none
Cc1ccc(-c2nnc(SCC(=O)N/N=C/c3ccccc3C(=O)O)n2-c2ccc(Cl)cc2)cc1	none
Clc1ccc(C[n+]2c(-c3ccccc3)cc(-c3ccccc3)cc2-c2ccccc2)cc1	Mtb FBA inh 38 | Mtb FBA confirm inactive | GDH-TPI counter-2 13
Cc1cc(C)n2cc(CSc3nncn3C)nc2n1	Mtb FBA inh 48.8 | Mtb FBA confirm inactive | GDH-TPI counter-2 inactive
CCCC(=O)Nc1c(-c2ccccc2OC)c(=O)c2ccccc2n1C	none
COc1ccc(C2=Nn3c(nnc3-c3ccncc3)SC2)cc1OC	none
CCN1CC=C2C(C#N)=C(N)C(C#N)(C#N)C(CCc3ccccc3)C2C1 (stereo unspecified)	Mtb FBA inh 36 | Mtb FBA confirm 74 | GDH-TPI counter-2 65
CN(Cc1ccccc1)S(=O)(=O)c1ccc(NS(=O)(=O)Cc2ccccc2)cc1	none
CC(C)CC(c1nnnn1C(C)C)N1CCN(c2cccc(Cl)c2)CC1 (stereo unspecified)	Mtb FBA inh 42.4 | Mtb FBA confirm active | GDH-TPI counter-2 active
CCCCNC(=O)c1c(N)n(Cc2ccc3c(c2)OCO3)c2nc3ccccc3nc12	Mtb FBA inh 29.5 | Mtb FBA confirm 65.1 | GDH-TPI counter-2 55.5
Brc1cccc(-c2nnc3sc(CN4CCCCC4)cn23)c1	none
O=C1NC(c2ccccc2)C(C(=O)c2cccs2)C(O)(C(F)(F)F)N1 (stereo unspecified)	none (no result: BoNT-F LC inh, Anthrax LF prot, Bead autofluor, BoNT A protease)
O=C(NCCCN1CCOCC1)c1cc(-c2ccco2)nc2ccccc12	Mtb FBA inh 89.2 (no result: BoNT-F LC inh, Anthrax LF prot, Bead autofluor, BoNT A protease) | Mtb FBA confirm 114.9 | GDH-TPI counter-2 75.2
Cc1ccccc1N1C(=O)C2C3C=CC(C2C1=O)N(C)C3=O (stereo unspecified)	none
COc1ccc2c(c1)cc(C(=O)N[C@@H](CCSC)C(=O)N1CCC(C(=O)O)CC1)n2C	Mtb FBA inh 64.2 | Mtb FBA confirm inactive | GDH-TPI counter-2 inactive
O=C(NCC(c1ccco1)N1CCCCC1)c1ccc([N+](=O)[O-])s1 (stereo unspecified)	none
C=CCNC(=O)c1c(N)n(-c2ccc3c(c2)OCO3)c2nc3ccccc3nc12	none
CC1CN(C(=O)c2cc(-c3ccc(Cl)s3)nc3ccccc23)CC(C)O1 (stereo unspecified)	Bead autofluor inconclusive, Mtb FBA inh 64.8 | Mtb FBA confirm 75.7 | GDH-TPI counter-2 60.0
O=C(Nc1ccccc1C(=O)NCc1ccco1)NC1CCCCC1	none
Cc1cc(CNC(=O)Nc2ccc3c(c2)OCO3)nn1C	Anthrax LF prot inconclusive, Bead autofluor inconclusive
COCCCn1c(CCC(=O)O)ccc1-c1cccs1	Mtb FBA inh 34 | Mtb FBA confirm 34 | GDH-TPI counter-2 26
CCCCNC(=O)c1cc2cc(OC)ccc2[nH]1	BoNT-F LC inh inconclusive, Mtb FBA inh 49 | Mtb FBA confirm inactive | GDH-TPI counter-2 inactive
O=C(CSc1nnc(CNc2ccc(F)cc2)n1Cc1ccccc1)NCc1ccccc1	none
Clc1ccccc1Nc1nc(NCc2ccccc2)nc2ccsc12	none
Oc1ccccc1C=NNc1nc2ccccc2s1	none
O=C1CCC(=O)N1c1ccccc1	BoNT-F LC inh inconclusive
CCN(CC)CCN1C(=O)c2ccccc2NC1c1ccc(Br)cc1 (stereo unspecified)	Mtb FBA inh 84.3 | Mtb FBA confirm 120.7 | GDH-TPI counter-2 101.0
Cc1cccn2c(=O)c3cc(C(=O)NCc4ccco4)c(=N)n(CCc4ccccc4)c3nc12	Mtb FBA inh 53 | Mtb FBA confirm 90 | GDH-TPI counter-2 81
CCNC(=O)C1CN(S(=O)(=O)c2ccccc2)CCN1S(=O)(=O)c1ccccc1 (stereo unspecified)	none
COc1ccc(-c2cc3c(=O)n(CC(=O)NCc4cccnc4)nc(C)n3n2)cc1	Mtb FBA inh 28 | Mtb FBA confirm inactive | GDH-TPI counter-2 11
Cc1c(C)c2ccc(O[C@@H]3O[C@H](CO)[C@H](O)[C@H](O)[C@H]3O)cc2oc1=O	Mtb FBA inh 38 | Mtb FBA confirm 53 | GDH-TPI counter-2 42
O=C(O)c1[nH]c2ccccc2c1NS(=O)(=O)Cc1ccccc1	Bead autofluor 16578, Mtb FBA inh 61 | Mtb FBA confirm active | GDH-TPI counter-2 174
c1ccc2c(c1)nc(N1CCOCC1)c1c3ccccc3[nH]c21	Mtb FBA inh 31 | Mtb FBA confirm 62 | GDH-TPI counter-2 63
Cc1ccccc1C(=O)Nc1ccnn1C1CCN(Cc2c(C)n(C)c3ccccc23)CC1	none
CCN1CCN(CCCNC(=O)c2cc3c(s2)-c2ccccc2OC3)CC1	none (no result: Mtb FBA inh)
O=C(CSc1ncn(-c2ccccc2)n1)N1CCN(c2ccccc2)CC1	none
CCn1c(COc2ccc(=O)n(-c3ccccc3)n2)nnc1SCc1ccc(OC)cc1	none
CC(=O)Nc1cc2c(ccc3ccccc32)oc1=O	Mtb FBA inh 105 | Mtb FBA confirm 69 | GDH-TPI counter-2 63
CN(C)CCCNc1cc(-c2ccccc2)nc2cc(-c3cccc(F)c3)nn12	BoNT-F LC inh inconclusive, Mtb FBA inh 78 | Mtb FBA confirm 78 | GDH-TPI counter-2 61
COC(=O)[C@H](C)NC(=O)N1CCC(Cc2ccccc2)CC1	none
Clc1ccccc1-c1nnc(-c2ccccc2Cl)o1	none
COc1ccc(Nc2nc(-c3cccc([N+](=O)[O-])c3)nc3ccccc23)c(OC)c1	none

From PubChem
